GLP-1R agonist: GLP-1 receptor (human) agonism; P43220; HEK293 GLP-1R CRE-luciferase, luminescence, 4-6 h; cells express a hypersensitive GLP-1R form; Potency, µM (top dose mostly 45.6 µM), without a hit: at the highest dose activation, most hits filed as activators; actives 0.007% (n = 380,000); AID 624172; also: potency is read from the fitted curve at half-maximal effect; % of control where 0% means no effect
GLP1R cytotox: cytotoxicity in counter-screen for GLP-1R inverse agonists; HEK293 cAMP-luciferase reporter cells, luminescence, 24 h; Potency, µM (highest dose often 38.3 µM), for inactives: at the top dose activity change, negative = inhibition, hits mostly inhibitors; actives 0.13% (n = 410,000); AID 624418;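 also: loss of luciferase light is scored as toxicity; potency is read from the fitted curve at half-maximal effect; % is scaled to controls: 0 for no effect and ±100 for the full control effect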
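Luminescence readout: signal drop marks cytotoxicity. Plated cells grew 12 h at 37 °C, 5% CO2, received 23 nL compound for 24 h, then got luciferase reagent, read after 12 min at RT.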
GLP-1R inv ag: inverse agonists of human GLP-1 receptor | P43220 | HEK293 GLP-1R CRE-luciferase, luminescence, 24 h; GLP-1R form is constitutively active | Potency, µM (titrated, usually from 38.3 µM), without a hit: at the top dose activity change, negative = inhibition, most hits filed as inhibitors | actives 1.6% (n = 410,000); also: potency is read from the fitted curve at half-maximal effect; % is scaled to controls: 0 for no effect and ±100 for the full control effect; nearly all actives have a fitted effect of over 55% in size
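Cells are plated, allowed 12 hours at 37 deg C, then treated with compounds for 24 hr before luciferase detection reagent is added and luminescence is read after 12 min at room temperature. The HEK293 line carries constitutively active GLP-1R with a cAMP-responsive reporter.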
TRHR ag: TRH receptor (human) agonism | actives 0.18% (n = 360,000) | TRHR cells, calcium flux fluo-8, FDSS agonist mode | activation, % at 2 µM | P34981; in the data active = activation above about 30%; also: 0% is about no effect
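Read-out: compound-evoked intracellular calcium rise in TRHR cells, fluo-8 dye, kinetic FDSS fluorescence at 1 s/cycle following a 10-cycle baseline. Cells cultured overnight before dye loading (30 min–1.5 h, RT).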
PTHR1 ag: agonists of human PTHR1 parathyroid hormone receptor; HEK293 GP2 PTHR1 cells, GloSensor cAMP luminescence, 1 h; actives 0.075% (n = 410,000); Potency, µM (series often up to 115 µM), inactives show top-dose activation, usual class: activators; AID 743266; also: potency is read from the fitted curve at half-maximal effect; nearly all actives have a fitted effect of over 55% in size
Target sequence (Q03431 whole entry, looked up): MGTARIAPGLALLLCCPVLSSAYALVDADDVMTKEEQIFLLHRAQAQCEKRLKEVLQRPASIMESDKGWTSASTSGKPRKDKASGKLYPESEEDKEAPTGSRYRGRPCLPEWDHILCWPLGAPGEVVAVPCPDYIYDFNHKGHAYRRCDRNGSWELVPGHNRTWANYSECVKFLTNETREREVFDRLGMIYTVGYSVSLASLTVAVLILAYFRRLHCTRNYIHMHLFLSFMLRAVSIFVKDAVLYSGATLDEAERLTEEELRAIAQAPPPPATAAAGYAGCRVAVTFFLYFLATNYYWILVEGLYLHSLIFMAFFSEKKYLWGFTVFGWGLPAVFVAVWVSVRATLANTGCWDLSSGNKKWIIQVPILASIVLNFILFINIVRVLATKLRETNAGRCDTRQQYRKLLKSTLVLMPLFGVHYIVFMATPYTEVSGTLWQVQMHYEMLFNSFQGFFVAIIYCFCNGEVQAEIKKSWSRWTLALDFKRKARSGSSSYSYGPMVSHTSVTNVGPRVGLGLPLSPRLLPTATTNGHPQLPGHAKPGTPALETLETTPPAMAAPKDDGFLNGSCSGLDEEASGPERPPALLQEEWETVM
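HEK-293-derived GP2 cells expressing PTHR1 and a GloSensor cAMP reporter, 3,000/well, plated overnight, given luciferin plus IBMX (each 0.5 mM as added) for 1 h at 37 °C, then compound for 1 h at 37 °C. Luminescence was read after 15 min at room temperature.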
TRHR enhancer: TRH receptor (human) allosteric enhancement | TRHR cells, fluo-8 calcium fluorescence, EC20 TRH enhancement | actives 0.66% (n = 360,000) | P34981 | enhancement, % at 2 µM | AID 493056; in the data active = enhancement above about 30%; also: 0% is about no effect
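Enhancer read-out: after compound pinning and an initial kinetic agonist-mode read, an EC20 of TRH (10 nM final) was injected and fluo-8 calcium signal (Ex 480/Em 530) followed at 1 s/cycle for 100 cycles in TRHR-expressing cells.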
The depositor's hits bear a star; i = inactive; u = inconclusive; x = no result shown; [ ] = dose if it differs, or a comment. Rows were chosen to be rich in hits. Some 2.4% of all compounds tested hit in one or more screens of this group. Unless noted, calls follow the shape of the dose curve; as a rule, active = well fitted curve in the direction sought with a large enough effect; inconclusive = small, poorly fitted or top-dose-only effect, or another doubt; inactive = no such curve, though single readings can be large; an effect the other way counts as inactive or inconclusive.

SMILES	GLP-1R agonist	GLP1R cytotox	GLP-1R inv ag	TRHR ag	PTHR1 ag	TRHR enhancer
CCCOc1ccc(C(=O)NNC(=S)NC(C)=O)cc1	-13.7%	-20.6%	0.0%	0.5	i	-1.8
NC(N)=N/N=C/c1cccc([N+](=O)[O-])c1O	-2.1%	0.0%	5.8%	-0.8	i	-3.6
CC(=O)c1ccc(N=C2C(=O)Nc3ccccc32)cc1	-2.1%	-5.5%	7.4%	3.5	-0.9%	-0.4
CCCNC(=O)c1cnn2c(C(F)F)cc(-c3ccccc3)nc12	0.5%	-1.8%	-6.4%	-0.3	-10.8%	30.2*
COc1ccc(Nc2nc(N3CCCC3)nc(N3CCOCC3)n2)cc1	4.1%	x	x	x	-22.2%	x
CCCN1CCN(C(=S)Nc2sc(CC)cc2C(=O)OC)CC1	10.4%	3.4%	u	0.3	-6.0%	13.4
O=C1SC(SCc2ccccc2)=N/C1=C\c1ccc(C(=O)O)cc1	12.5%	1.8%	-20.9%	-0.1	4.7%	2.8
O=S(=O)(Nc1ccc(-c2ccc(N3CCCCC3)nn2)cc1)c1ccc(OC(F)(F)F)cc1	x	-21.5%	11.2µM*	0.2	-7.4%	9.0
CCOC(=O)c1cc(-c2ccccc2C)nn1CC1CC(c2ccc(OC)cc2)=NO1 (configuration not stated)	25.6%	1.7%	11.2µM*	1.2	i	-4.2
COc1ccc(-c2[nH]ncc2C(=O)NCc2cccc(F)c2)cc1	x	1.3%	15.6%	-0.5	i	37.3*
Cc1ccc(C)n1-n1cnc2sc3c(c2c1=O)CCCCC3	2.9%	78.1%	u	-1.7	8.7%[57.5 µM]	-4.7
O=C(NC(NC(=S)Nc1ccc(Cl)cc1)C(Cl)(Cl)Cl)c1ccco1 (configuration not stated)	-2.0%	u	3.55µM*	0.1	-36.5%	-6.8
Cc1ccccc1S(=O)(=O)N1C(c2ccc(Cl)c(Cl)c2)CC=C(C(=O)O)C1c1cccc(Br)c1 (configuration not stated)	x	-19.7%	10µM*	x	i	x
CCCc1ccc(C(=O)NNc2cc(Cl)ccc2Cl)cc1	-0.3%	-7.3%	1.26µM*	-0.8	-21.3%	-7.3
Cc1ccc(C(C)C)cc1OCC(=O)NNC(=O)Nc1ccccc1	5.6%	-9.6%	6.31µM*	-0.6	-9.5%	-2.3
CN1N=C2c3ccccc3CCCC2C1c1ccc(F)cc1 (configuration not stated)	8.3%	-26.0%	7.08µM*	-0.9	u	-1.7
CCn1ccnc1CN(C)Cc1cn(-c2cccc(C)c2)nc1-c1cccc(F)c1	-3.2%	u	12.6µM*	0.7	u	2.5
O=C(N[C@@H](Cc1ccccc1)C(=O)N1CCC2(CC1)NCCc1[nH]cnc12)c1cccc(Br)c1	8.0%	-21.5%	10µM*	1.6	i	-5.0
COc1cccc(-c2nnc(NC(=O)c3cccs3)s2)c1	4.4%	0.3%	31.3%	4.3	-10.8%	4.0
CN(Cc1ccccc1)CC(O)COc1ccc(CNCCCOc2cccnc2)cc1 (configuration not stated)	-4.0%	u	u	1.1	6.4%	-3.4
CC(C)(C)c1cc(C(=S)N2CCCC2)cc(C(C)(C)C)c1O	5.8%	4.4%	8.91µM*	0.4	i	-1.3
Cc1ccc(NC(=O)COC(=O)c2ccc3c(c2)C(=O)N(CCc2ccccc2)C3=O)c(C)c1	3.1%	-12.0%	12.3%	0.7	-21.9%	2.2
COc1ccc(CNn2c(-c3cccs3)nc3ccccc3c2=O)cc1OC	9.1%	0.3%	10µM*	0.3	-19.5%	7.1
CCN(CC)CCN1C(=O)c2ccccc2NC1c1ccc(Br)cc1 (configuration not stated)	2.3%	-3.3%	10µM*	3.4	-0.8%	-4.5
CCCc1c(O)nc(SCC(=O)NCc2ccco2)[nH]c1=O	-0.2%	-2.6%	4.9%	0.4	i	4.3
SMILES	GLP-1R agonist	GLP1R cytotox	GLP-1R inv ag	TRHR ag	PTHR1 ag	TRHR enhancer
O=S(=O)(c1ccccc1)N1CCSC1c1ccco1 (configuration not stated)	-1.1%	-0.5%	-11.5%	0.4	-10.2%	33.8*
Cc1ccc(C)c(C(C)NC(=O)C2CC=CCC2C(=O)O)c1 (configuration not stated)	-1.4%	1.8%	6.6%	-0.2	-18.1%	-2.2
O=C1c2cccc3c(N4CCCCC4)ccc(c23)C(=O)N1c1ccccc1O	10.3%	i	-17.0%	95.7*	-16.2%	6.0
CC12CC(NC(=O)N1c1cccc(C(=O)Nc3ncn[nH]3)c1)c1ccccc1O2 (configuration not stated)	-5.7%	-1.4%	0.3%	0.6	-17.9%[57.5 µM]	4.1
Nc1nc(SCc2ccccc2)c2ncn(Cc3ccccc3)c2n1	23.3%	-1.4%	7.94µM*	x	-35.6%	x
CN(C)c1ccc(C(=O)Nc2nc3c(s2)CCCC3)cc1	-0.9%	-2.4%	11.2µM*	-0.4	-49.9%	-4.7
CCOc1cc(C)c(Cl)cc1S(=O)(=O)NC1CC(C)(C)NC(C)(C)C1	-4.2%	-9.8%	u	-0.7	-15.3%	3.3
Cc1ccc(-c2cc(=O)c3cc(C)ccc3[nH]2)cc1	-9.8%	-38.1%	3.16µM*	-0.2	-80.0%	12.0
CSc1ccccc1NC(=O)CN(C)Cc1ccc(Br)cc1	17.4%	10.9%	7.08µM*	-0.5	i	-2.8
Cc1oc(-c2ccc(C(=O)NCCC(C)C)cc2)nc1CN1CCc2ccccc21	0.3%	-0.3%	u	-0.1	-27.1%	-4.1
CCCOc1ccc(CNC(=O)c2ccc(-n3c(C)cc4c3CCC(C)C4)cc2)cc1 (configuration not stated)	x	-7.4%	0.0%	-0.6	i	9.1
CCc1nc2ccc(C(=O)N(C)CC(=O)Nc3ccc(Cl)c(C(F)(F)F)c3)cc2nc1CC	-23.6%	u	8.91µM*	1.2	-93.0%	2.1
CCOC(=O)N/N=C/c1ccccc1OCc1ccc(Cl)cc1	6.3%	-4.5%	-25.5%	-0.3	i	0.3
CC1=CC2=NC(=O)/C(=C\c3cccn3CCOc3cccc(C)c3)C(=N)N2O1	8.5%	-4.1%	10µM*	0.2	-20.6%	-4.7
COc1cccc(OCC(O)CN2CCN(c3ccc(Cl)cc3)CC2)c1 (configuration not stated)	-0.9%	0.8%	10µM*	0.2	-13.4%	2.4
